# From PubChem BioAssay
# Calls of active or inactive are those of the source.
# What was measured:
# [1] = tested on: PRMT1 (protein arginine N-methyltransferase 1); assay: PRMT1 binders on small-molecule microarrays, primary screen, biochemical, small-molecule microarray, 635 nm fluorescence (AID 1088); conditions: small-molecule microarray binding, higher = more signal;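 also: binding of Prmt1 protein to compounds spotted on small-molecule microarray slides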
# [2] = yeast growth modulation, basal conditions, primary screen, YJM789 clinical isolate, OD600, 24 h (AID 1089);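 also: growth of clinical yeast isolate S. cerevisiae YJM 789 seeded 1000 cells per well; test concentration not given here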; conditions: S. cerevisiae YJM789 growth, higher = more signal, called active from +8 up or from −8 down
# [3] = fission yeast growth modulation, primary screen, strain 972, OD600, 24 h, no modulator (AID 1090);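 also: basal condition with compound alone and no growth modifier present; test concentration not given here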; conditions: S. pombe 972 growth, higher = more signal, called active from +8 up or from −8 down
# [4] = S. cerevisiae growth modulation with rapamycin, primary screen, strain BY4716, OD600, 96 h (AID 1091); conditions: higher = more signal, called active from +8 up or from −8 down; also: test concentration not given here
# [5] = target: Torsin-1A-interacting protein 2 (Homo sapiens) (UniProt Q8NFQ8); assay: LULL1 binders on small-molecule microarray, primary screen, cell lysate, human LULL1 lysate, 635/667 nm fluorescence (AID 1092); conditions: hLULL1 lysate binding, 635 nm fluorescence, higher = more signal;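 also: probe is lysate of COS7 cells overexpressing human LULL1; score merges per-feature 667 nm fluorescence with signal-to-noise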
# Torsin-1A-interacting protein 2 (Homo sapiens), sequence (Q8NFQ8 whole entry, looked up): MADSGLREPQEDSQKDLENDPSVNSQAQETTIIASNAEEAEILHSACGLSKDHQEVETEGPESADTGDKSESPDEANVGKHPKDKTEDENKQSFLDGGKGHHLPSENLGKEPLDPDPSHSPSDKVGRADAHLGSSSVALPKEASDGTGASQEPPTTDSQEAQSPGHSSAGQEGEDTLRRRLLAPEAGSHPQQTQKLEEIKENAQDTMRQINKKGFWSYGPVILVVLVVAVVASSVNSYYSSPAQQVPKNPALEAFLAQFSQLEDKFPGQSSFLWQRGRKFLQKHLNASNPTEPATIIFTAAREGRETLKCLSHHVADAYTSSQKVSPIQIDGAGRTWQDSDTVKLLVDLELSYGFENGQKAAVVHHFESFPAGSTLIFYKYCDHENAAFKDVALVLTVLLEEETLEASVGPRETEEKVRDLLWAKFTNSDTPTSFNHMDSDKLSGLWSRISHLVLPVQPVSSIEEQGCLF
# [6] = E. coli growth modulation, two-sided OD650, primary screen, E. coli filamentation project, strain DRC41, 24 h (AID 1093); conditions: OD650, 24 h, higher = more signal, called active from +8 up or from −8 down;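 also: MC1000 strain lacking acrAB efflux and sulA so SOS filamentation is blocked; test concentration not given here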
# [7] = small-molecule microarray binders of probe aLefty2, primary screen, biochemical, biotinylated probe, 635/667 nm fluorescence (AID 1094); conditions: higher = more signal;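 also: score merges spot fluorescence near 667 nm with spot signal-to-noise ratio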
# [8] = tested on: Noggin (protein binding on small-molecule microarray); assay: Noggin binders on small-molecule microarray, primary screen, biochemical, 635/667 nm fluorescence (AID 1095); conditions: 635 nm fluorescence, higher = more signal;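 also: score merges 667 nm feature fluorescence with signal to noise over triplicate slides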
# [9] = target: Neurogenic locus notch homolog protein 3 (Homo sapiens) (UniProt Q9UM47); assay: NOTCH3 binders on small-molecule microarray, primary screen, biochemical, 635/667 nm fluorescence (AID 1096); conditions: NOTCH3 binding, 635 nm fluorescence, higher = more signal
# Neurogenic locus notch homolog protein 3 (Homo sapiens), sequence (Q9UM47 whole entry, looked up): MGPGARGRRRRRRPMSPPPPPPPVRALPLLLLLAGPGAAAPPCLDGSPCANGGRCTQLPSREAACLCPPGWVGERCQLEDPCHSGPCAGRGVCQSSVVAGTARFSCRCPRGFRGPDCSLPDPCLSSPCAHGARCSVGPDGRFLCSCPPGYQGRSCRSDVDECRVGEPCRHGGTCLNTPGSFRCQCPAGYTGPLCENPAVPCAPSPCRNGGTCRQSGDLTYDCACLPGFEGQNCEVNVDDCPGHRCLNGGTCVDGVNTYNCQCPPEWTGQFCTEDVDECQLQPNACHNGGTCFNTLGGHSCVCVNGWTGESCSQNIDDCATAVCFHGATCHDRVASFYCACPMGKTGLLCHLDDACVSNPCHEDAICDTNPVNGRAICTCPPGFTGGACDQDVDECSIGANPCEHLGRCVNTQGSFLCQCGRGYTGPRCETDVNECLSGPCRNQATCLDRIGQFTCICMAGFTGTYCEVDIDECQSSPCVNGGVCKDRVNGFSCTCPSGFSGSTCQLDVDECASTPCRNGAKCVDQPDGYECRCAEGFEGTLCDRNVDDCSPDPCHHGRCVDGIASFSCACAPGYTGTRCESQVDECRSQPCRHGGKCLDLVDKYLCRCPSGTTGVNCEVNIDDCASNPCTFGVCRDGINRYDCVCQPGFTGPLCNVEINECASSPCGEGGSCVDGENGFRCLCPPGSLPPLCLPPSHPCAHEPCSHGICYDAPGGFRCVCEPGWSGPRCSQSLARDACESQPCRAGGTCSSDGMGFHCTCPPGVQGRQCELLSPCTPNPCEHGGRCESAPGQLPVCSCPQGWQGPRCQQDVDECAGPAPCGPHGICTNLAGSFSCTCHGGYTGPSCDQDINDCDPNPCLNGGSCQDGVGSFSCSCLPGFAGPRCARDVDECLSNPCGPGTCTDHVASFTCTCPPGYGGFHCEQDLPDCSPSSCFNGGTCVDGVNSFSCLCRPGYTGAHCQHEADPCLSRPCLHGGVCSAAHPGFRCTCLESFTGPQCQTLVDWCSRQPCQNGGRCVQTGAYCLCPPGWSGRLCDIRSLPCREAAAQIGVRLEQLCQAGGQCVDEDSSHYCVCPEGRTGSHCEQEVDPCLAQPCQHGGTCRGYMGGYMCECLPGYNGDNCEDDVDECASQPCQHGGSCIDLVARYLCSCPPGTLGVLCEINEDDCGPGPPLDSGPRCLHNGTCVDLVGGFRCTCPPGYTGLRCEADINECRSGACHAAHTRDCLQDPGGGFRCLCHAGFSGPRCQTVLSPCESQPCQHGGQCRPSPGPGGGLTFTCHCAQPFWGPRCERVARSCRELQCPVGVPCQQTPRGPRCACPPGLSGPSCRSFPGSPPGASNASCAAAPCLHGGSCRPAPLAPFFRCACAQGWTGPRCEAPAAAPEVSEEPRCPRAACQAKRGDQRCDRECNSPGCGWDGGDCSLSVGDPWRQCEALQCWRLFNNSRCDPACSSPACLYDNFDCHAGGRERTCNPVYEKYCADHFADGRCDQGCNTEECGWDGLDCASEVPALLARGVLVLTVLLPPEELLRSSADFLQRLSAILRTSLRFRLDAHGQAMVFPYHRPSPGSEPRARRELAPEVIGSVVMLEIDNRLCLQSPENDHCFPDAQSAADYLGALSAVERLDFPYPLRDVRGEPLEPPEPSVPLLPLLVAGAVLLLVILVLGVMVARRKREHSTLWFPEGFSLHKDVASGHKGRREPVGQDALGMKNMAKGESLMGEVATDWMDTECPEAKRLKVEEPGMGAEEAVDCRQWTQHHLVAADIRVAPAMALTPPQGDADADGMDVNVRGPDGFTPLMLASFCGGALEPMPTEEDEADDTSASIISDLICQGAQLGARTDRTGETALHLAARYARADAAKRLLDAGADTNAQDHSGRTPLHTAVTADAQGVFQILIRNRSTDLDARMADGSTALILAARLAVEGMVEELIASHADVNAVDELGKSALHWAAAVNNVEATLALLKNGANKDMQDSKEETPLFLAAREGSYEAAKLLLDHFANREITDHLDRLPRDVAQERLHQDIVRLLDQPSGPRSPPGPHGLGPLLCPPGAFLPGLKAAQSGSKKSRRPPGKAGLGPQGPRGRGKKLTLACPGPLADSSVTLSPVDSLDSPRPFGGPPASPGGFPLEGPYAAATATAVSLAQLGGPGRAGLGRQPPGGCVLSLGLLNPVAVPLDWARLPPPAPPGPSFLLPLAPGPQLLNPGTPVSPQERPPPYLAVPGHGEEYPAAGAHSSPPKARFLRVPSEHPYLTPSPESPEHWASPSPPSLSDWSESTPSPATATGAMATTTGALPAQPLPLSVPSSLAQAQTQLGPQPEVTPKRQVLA
# [10] = small-molecule microarray binders of probe aEGFR, primary screen, biochemical, biotinylated probe, 635/667 nm fluorescence (AID 1097); conditions: higher = more signal;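 also: probe is a biotinylated anti-EGFR antibody binding compounds printed on slides; score combines fluorescence near 667 nm and signal to noise of each spot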
# [11] = tested on: Plasmodium falciparum Sir2 (PF13_0152, Sir2A); assay: pfSir2 binders on small-molecule microarrays, primary screen, biochemical, small-molecule microarray, 635 nm fluorescence (AID 1098); conditions: small-molecule microarray binding, fluorescence 635 nm; higher = more signal;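 also: score merges spot fluorescence intensity with its signal-to-noise ratio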
# [12] = small-molecule microarray binders of probe aDKK1, primary screen, biochemical, biotinylated probe, 635/667 nm fluorescence (AID 1099); conditions: higher = more signal;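 also: score merges 667nm spot fluorescence with signal to noise across triplicate slides; reference of the scale not given here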
# [13] = small-molecule microarray binders of probe aCHRDL2, primary screen, biochemical, biotinylated probe, 635/667 nm fluorescence (AID 1100); conditions: higher = more signal
# [14] = splicing luciferase reporter signal modulators, primary screen, spliceosome inhibition project, cell-based, HEK293, splice +/- reporter (AID 1101); conditions: luminescence, 24 h, higher = more signal, called active from +8 up or from −8 down;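 also: HEK293 cells carrying a splicing-competent luciferase reporter gene; test concentration not given here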
# [15] = target: Fibroblast growth factor 10 (Homo sapiens) (UniProt O15520); assay: FGF10 binders on small-molecule microarrays, primary screen, biochemical, small-molecule microarray, 635 nm fluorescence (AID 1102); conditions: FGF10 binding, fluorescence 635 nm, higher = more signal
# Fibroblast growth factor 10 (Homo sapiens), sequence (O15520 whole entry, looked up): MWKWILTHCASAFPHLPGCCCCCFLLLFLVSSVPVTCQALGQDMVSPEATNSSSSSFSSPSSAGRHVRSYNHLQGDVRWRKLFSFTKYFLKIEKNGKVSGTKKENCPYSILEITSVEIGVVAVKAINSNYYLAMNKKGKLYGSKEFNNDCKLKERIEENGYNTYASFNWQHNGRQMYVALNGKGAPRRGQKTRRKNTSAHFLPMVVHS
# [16] = tested on: glycogen synthase kinase-3 (GSK3A per assay name; protocol says GSK3B); assay: GSK3 binders on small-molecule microarrays, primary screen, biochemical, small-molecule microarray, 635 nm fluorescence, GSK3A (AID 1103); conditions: small-molecule microarray binding, fluorescence 635 nm; higher = more signal; also: the record names both GSK3A and GSK3B
# [17] = target: Epidermal growth factor receptor (Homo sapiens) (UniProt P00533); assay: EGFR binders on small-molecule microarrays, primary screen, biochemical, small-molecule microarray, 635 nm fluorescence (AID 1104); conditions: EGFR binding, higher = more signal;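 also: score merges 667 nm emission intensity with spot signal to noise over triplicate slides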
# Epidermal growth factor receptor (Homo sapiens), sequence (P00533 whole entry, looked up): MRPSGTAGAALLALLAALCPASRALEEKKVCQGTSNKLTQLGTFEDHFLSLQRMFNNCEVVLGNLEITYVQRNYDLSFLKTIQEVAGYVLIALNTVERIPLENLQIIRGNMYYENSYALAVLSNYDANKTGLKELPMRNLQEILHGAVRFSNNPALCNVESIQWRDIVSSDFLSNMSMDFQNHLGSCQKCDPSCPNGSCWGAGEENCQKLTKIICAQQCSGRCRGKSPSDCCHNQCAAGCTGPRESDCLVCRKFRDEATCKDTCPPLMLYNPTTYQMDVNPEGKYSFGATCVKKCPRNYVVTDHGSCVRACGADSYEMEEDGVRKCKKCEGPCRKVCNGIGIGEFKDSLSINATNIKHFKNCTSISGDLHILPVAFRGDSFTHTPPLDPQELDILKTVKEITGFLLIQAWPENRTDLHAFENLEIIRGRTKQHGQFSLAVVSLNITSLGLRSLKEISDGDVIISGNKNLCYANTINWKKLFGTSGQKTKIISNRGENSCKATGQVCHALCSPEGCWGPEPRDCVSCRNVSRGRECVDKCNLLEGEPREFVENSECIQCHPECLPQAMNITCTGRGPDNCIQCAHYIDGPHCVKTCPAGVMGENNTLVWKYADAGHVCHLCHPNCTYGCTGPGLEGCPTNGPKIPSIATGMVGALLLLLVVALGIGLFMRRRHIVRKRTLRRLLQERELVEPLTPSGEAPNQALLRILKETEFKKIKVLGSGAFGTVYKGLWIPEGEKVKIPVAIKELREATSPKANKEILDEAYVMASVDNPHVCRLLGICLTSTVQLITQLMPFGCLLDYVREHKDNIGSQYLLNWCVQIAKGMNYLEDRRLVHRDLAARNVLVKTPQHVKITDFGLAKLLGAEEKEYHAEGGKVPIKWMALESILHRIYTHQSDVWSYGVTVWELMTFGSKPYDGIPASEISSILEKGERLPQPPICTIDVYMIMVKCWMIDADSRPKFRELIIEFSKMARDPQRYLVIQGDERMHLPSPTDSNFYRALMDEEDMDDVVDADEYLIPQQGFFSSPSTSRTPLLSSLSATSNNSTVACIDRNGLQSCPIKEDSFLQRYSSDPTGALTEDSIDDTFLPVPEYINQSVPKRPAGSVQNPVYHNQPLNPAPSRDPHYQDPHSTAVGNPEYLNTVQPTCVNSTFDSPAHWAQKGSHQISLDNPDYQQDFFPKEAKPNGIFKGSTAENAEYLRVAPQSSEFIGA
# [18] = target: Follistatin-related protein 3 (Homo sapiens) (UniProt O95633); assay: FSTL3 binders on small-molecule microarrays, primary screen, biochemical, small-molecule microarray, 635 nm fluorescence (AID 1105); conditions: FSTL3 binding, higher = more signal;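 also: score merges emission near 667 nm and signal to noise per printed spot across three slides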
# Follistatin-related protein 3 (Homo sapiens), sequence (O95633 whole entry, looked up): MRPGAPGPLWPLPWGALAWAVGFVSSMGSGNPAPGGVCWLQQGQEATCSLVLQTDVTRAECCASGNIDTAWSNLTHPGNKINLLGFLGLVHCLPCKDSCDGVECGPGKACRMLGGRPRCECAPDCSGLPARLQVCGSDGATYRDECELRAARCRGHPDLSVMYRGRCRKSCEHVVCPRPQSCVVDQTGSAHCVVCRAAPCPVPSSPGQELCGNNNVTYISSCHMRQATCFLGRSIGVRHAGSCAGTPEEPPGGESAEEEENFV
# [19] = target: Dickkopf-related protein 1 (Homo sapiens) (UniProt O94907); assay: DKK1 binders on small-molecule microarrays, primary screen, biochemical, small-molecule microarray, 635 nm fluorescence scan (AID 1106); conditions: DKK1 binding, higher = more signal;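 also: score merges emission near 667 nm with signal to noise over three replicate slides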
# Dickkopf-related protein 1 (Homo sapiens), sequence (O94907 whole entry, looked up): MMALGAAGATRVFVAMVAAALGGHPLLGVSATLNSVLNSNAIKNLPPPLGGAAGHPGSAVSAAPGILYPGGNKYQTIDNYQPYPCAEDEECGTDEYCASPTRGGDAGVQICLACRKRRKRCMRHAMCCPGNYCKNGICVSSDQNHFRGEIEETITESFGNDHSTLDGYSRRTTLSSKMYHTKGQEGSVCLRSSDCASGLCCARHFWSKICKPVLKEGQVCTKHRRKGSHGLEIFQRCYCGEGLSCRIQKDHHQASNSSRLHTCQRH
# [20] = tested on: Inhibin beta A chain (activin A); assay: INHBA (activin A) binders on microarrays, primary screen, biochemical, small-molecule microarray, 635 nm fluorescence scan (AID 1107); conditions: small-molecule microarray binding, higher = more signal;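 also: mouse activin A protein probed at 4.33 µg/mL on printed slides; score merges bound-protein fluorescence near 667 nm with spot signal-to-noise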
smiles,measurement,setting,value
COc1cc2c(cc1O)C(C1CC1)N(C)CC2 (stereo not given),composite z-score,[1],0.153
same,z-score,[2],0.814 (inactive)
same,z-score,[3],0.74 (inactive)
same,z-score,[4],-0.531 (inactive)
same,composite z-score,[5],0.0629
same,z-score,[6],-0.965 (inactive)
same,composite z-score,[7],0.0112
same,composite z-score,[8],0.0427
same,composite z-score,[9],-0.944
same,composite z-score,[10],-0.171
same,composite z-score,[11],0.353
same,composite z-score,[12],0.211
same,composite z-score,[13],0.583
same,z-score,[14],-0.451 (inactive)
same,composite z-score,[15],-0.382
same,composite z-score,[16],-1.3
same,composite z-score,[17],-1.17
same,composite z-score,[18],-0.57
same,composite z-score,[19],-0.896
same,composite z-score,[20],0.942
O=C1OCCC/C=C\[C@H]2OC34C=CCN(c5ccc6ccccc6c5)C(=O)[C@H]3N(CCO)C(=O)[C@@H]4C12 (stereo not given in full),composite z-score,[1],-0.352
same,z-score,[2],0.0709 (inactive)
same,z-score,[3],-0.224 (inactive)
same,z-score,[4],0.341 (inactive)
same,composite z-score,[5],0.25
same,z-score,[6],0.491 (inactive)
same,composite z-score,[7],-0.14
same,composite z-score,[8],-1.79
same,composite z-score,[9],-0.858
same,composite z-score,[10],-0.335
same,composite z-score,[11],1.32
same,composite z-score,[12],-0.416
same,composite z-score,[13],0.256
same,z-score,[14],-1.07 (inactive)
same,composite z-score,[15],-0.654
same,composite z-score,[16],-0.785
same,composite z-score,[17],-1.83
same,composite z-score,[18],-1.59
same,composite z-score,[19],-1.09
same,composite z-score,[20],0.0621
COCCOC(=O)N1C(=O)[C@@]2(c3cc(C#CCC(C(=O)OC)C(=O)OC)ccc31)[C@H](c1ccc(OCCO)cc1)N1[C@H](c3ccccc3)[C@H](c3ccccc3)OC(=O)[C@H]1[C@@H]2C(=O)N1CCc2cc(OC)c(OC)cc2C1,composite z-score,[1],1.55
same,z-score,[2],2.13 (inactive)
same,z-score,[3],2 (inactive)
same,z-score,[4],5.2 (inactive)
same,composite z-score,[5],2.81
same,z-score,[6],0.713 (inactive)
same,composite z-score,[7],0.0146
same,composite z-score,[8],1.72
same,composite z-score,[9],1.06
same,composite z-score,[10],0.091
same,composite z-score,[11],0.752
same,composite z-score,[12],0.258
same,composite z-score,[13],0.0031
same,z-score,[14],0.414 (inactive)
same,composite z-score,[15],1.4
same,composite z-score,[16],1.31
same,composite z-score,[17],0.76
same,composite z-score,[18],1.28
same,composite z-score,[19],0.411
same,composite z-score,[20],0.622
CC(=O)NCCCC[C@@H]1NC(=O)[C@@H]2C[C@H](C(=O)NCCCCCN)[C@H](c3cccc(OCCO)c3)N2C1=O,composite z-score,[1],0.872
same,z-score,[2],-3.85 (inactive)
same,z-score,[3],-0.31 (inactive)
same,z-score,[4],-0.858 (inactive)
same,composite z-score,[5],1.66
same,z-score,[6],1.36 (inactive)
same,composite z-score,[7],0.534
same,composite z-score,[8],1.42
same,composite z-score,[9],1.09
same,composite z-score,[10],0.101
same,composite z-score,[11],1.05
same,composite z-score,[12],0.681
same,composite z-score,[13],0.0358
same,z-score,[14],-1.29 (inactive)
same,composite z-score,[15],1.24
same,composite z-score,[16],0.533
same,composite z-score,[17],0.504
same,composite z-score,[18],1.33
same,composite z-score,[19],0.823
same,composite z-score,[20],0.488
C=CCC(OC(C)=O)[C@@H]1[C@@H](N(Cc2cccc3ccccc23)C(=O)Cc2ccc(F)cc2)c2cc(OCCCO)ccc2N1C(=O)c1ccc2ccccc2c1 (stereo not given in full),composite z-score,[1],-0.209
same,z-score,[2],-0.19 (inactive)
same,z-score,[3],1.43 (inactive)
same,z-score,[4],-0.235 (inactive)
same,composite z-score,[5],0.226
same,z-score,[6],0.693 (inactive)
same,composite z-score,[7],0.0261
same,composite z-score,[8],0.154
same,composite z-score,[9],0.268
same,composite z-score,[10],-0.0967
same,composite z-score,[11],-0.246
same,composite z-score,[12],-0.469
same,composite z-score,[13],0.0515
same,z-score,[14],-0.527 (inactive)
same,composite z-score,[15],-0.134
same,composite z-score,[16],0.0566
same,composite z-score,[17],0.0199
same,composite z-score,[18],0.565
same,composite z-score,[19],0.301
same,composite z-score,[20],1.24
CCCC#C[Si](O[C@H](CC)c1cn([C@H](C)c2ccccc2)nn1)(C(C)C)C(C)C,composite z-score,[1],0.817
same,z-score,[2],-0.764 (inactive)
same,z-score,[3],-10.2 (active)
same,z-score,[4],-3.25 (inactive)
same,composite z-score,[5],1.05
same,z-score,[6],2.37 (inactive)
same,composite z-score,[7],0.0539
same,composite z-score,[8],0.316
same,composite z-score,[9],0.579
same,composite z-score,[10],0.359
same,composite z-score,[11],0.2
same,composite z-score,[12],0.313
same,composite z-score,[13],-0.212
same,z-score,[14],-0.383 (inactive)
same,composite z-score,[15],0.568
same,composite z-score,[16],0.588
same,composite z-score,[17],0.564
same,composite z-score,[18],0.47
same,composite z-score,[19],0.285
same,composite z-score,[20],-0.348
CC(C)N1C(=O)C[C@@](C(=O)O)(c2ccc([N+](=O)[O-])cc2)[C@H]1c1ccc(CO)cc1,composite z-score,[1],1.01
same,z-score,[2],0.548 (inactive)
same,z-score,[3],-0.996 (inactive)
same,z-score,[4],-0.265 (inactive)
same,composite z-score,[5],2.72
same,z-score,[6],1.27 (inactive)
same,composite z-score,[7],0.0511
same,composite z-score,[8],-1.13
same,composite z-score,[9],0.0599
same,composite z-score,[10],-0.158
same,composite z-score,[11],1.08
same,composite z-score,[12],0.744
same,composite z-score,[13],1.11
same,z-score,[14],-0.186 (inactive)
same,composite z-score,[15],-0.443
same,composite z-score,[16],-0.381
same,composite z-score,[17],-1.12
same,composite z-score,[18],-0.633
same,composite z-score,[19],-0.803
same,composite z-score,[20],0.593
COc1cc2c(cc1O)C(c1cccs1)N(Cc1cc3c(cc1Br)OCO3)CC2 (stereo not given),composite z-score,[1],1.53
same,z-score,[2],-0.592 (inactive)
same,z-score,[3],-4.96 (inactive)
same,z-score,[4],-0.859 (inactive)
same,composite z-score,[5],3.45
same,z-score,[6],-1.45 (inactive)
same,composite z-score,[7],0.183
same,composite z-score,[8],0.289
same,composite z-score,[9],1.07
same,composite z-score,[10],0.0778
same,composite z-score,[11],1.5
same,composite z-score,[12],0.421
same,composite z-score,[13],0.726
same,z-score,[14],-0.0664 (inactive)
same,composite z-score,[15],1.47
same,composite z-score,[16],1.32
same,composite z-score,[17],0.345
same,composite z-score,[18],1.13
same,composite z-score,[19],0.449
same,composite z-score,[20],0.632
NC(=O)NCC#Cc1ccc2c(c1)[C@]1(C(=O)N2)[C@H](C(=O)N2CCN(c3ncccn3)CC2)[C@H]2C(=O)O[C@H](c3ccccc3)[C@H](c3ccccc3)N2[C@@H]1c1ccc(O)cc1,composite z-score,[1],1.33
same,z-score,[2],0.541 (inactive)
same,z-score,[3],-0.281 (inactive)
same,z-score,[4],0.971 (inactive)
same,composite z-score,[5],0.828
same,z-score,[6],-0.653 (inactive)
same,composite z-score,[7],0.109
same,composite z-score,[8],0.517
same,composite z-score,[9],1.08
same,composite z-score,[10],0.0283
same,composite z-score,[11],0.615
same,composite z-score,[12],0.287
same,composite z-score,[13],0.208
same,z-score,[14],-0.534 (inactive)
same,composite z-score,[15],1.21
same,composite z-score,[16],-0.0752
same,composite z-score,[17],0.755
same,composite z-score,[18],1.41
same,composite z-score,[19],0.704
same,composite z-score,[20],-0.131
CCCCC(CC)C(O)C1C=CC2C(=O)N(c3ccccc3)C(=O)C2N1Nc1ccccc1F (stereo not given),composite z-score,[1],1.53
same,z-score,[2],-0.802 (inactive)
same,z-score,[3],1.53 (inactive)
same,z-score,[4],0.314 (inactive)
same,composite z-score,[5],2.64
same,z-score,[6],0.379 (inactive)
same,composite z-score,[7],0.222
same,composite z-score,[8],0.0782
same,composite z-score,[9],0.822
same,composite z-score,[10],-0.162
same,composite z-score,[11],1.02
same,composite z-score,[12],0.36
same,composite z-score,[13],0.852
same,z-score,[14],-0.561 (inactive)
same,composite z-score,[15],0.944
same,composite z-score,[16],1.23
same,composite z-score,[17],-0.187
same,composite z-score,[18],0.517
same,composite z-score,[19],-0.505
same,composite z-score,[20],0.744
